For orientation: inhibition means the relative decrease from the control value, in per cent.

Results on 40 molecules are retold here after PubChem BioAssay.

A number with no mark means an inactive call. No rule for the calls is given here.

In this assay the target is Pantothenate synthetase (Mycobacterium tuberculosis (strain ATCC 25618 / H37Rv)) (UniProt P9WIL5). Description: Coupled enzyme confirmation of inhibitors against recombinant Mtb PanC (AID 375).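 Also: 0% = full reaction with vehicle and 100% = no enzyme background.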 As to conditions: coupled enzyme assay; at 10 µM, hits give high values.
Sequence of Pantothenate synthetase (Mycobacterium tuberculosis (strain ATCC 25618 / H37Rv)) (P9WIL5 whole entry, looked up): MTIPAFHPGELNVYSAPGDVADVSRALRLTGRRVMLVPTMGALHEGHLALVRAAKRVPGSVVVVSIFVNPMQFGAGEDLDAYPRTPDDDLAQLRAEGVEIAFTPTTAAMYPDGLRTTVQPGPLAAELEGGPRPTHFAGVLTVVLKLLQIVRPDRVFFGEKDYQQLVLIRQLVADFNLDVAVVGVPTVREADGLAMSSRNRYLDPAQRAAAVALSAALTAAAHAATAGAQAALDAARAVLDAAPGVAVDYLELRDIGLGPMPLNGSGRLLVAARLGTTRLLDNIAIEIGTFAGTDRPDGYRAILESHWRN
As for `COc1ccc(-c2nnn(CCc3nn[nH]n3)n2)cc1OC`, the inhibition was 0%.
As to `OC1(c2cccc(C(F)(F)F)c2)CCNCC1`, the inhibition was 4%.
With `FC(F)(F)c1cccc(N2CCN(c3nnnn3-c3ccccc3)CC2)c1`, the inhibition is 0%.
In the case of `CCc1nnc2sc(-c3cc(-c4ccccc4)nc4ccccc34)nn12`, the inhibition is 3%.
Under `COc1cccc(-c2cc(C(F)(F)F)nc(NCc3ccco3)n2)c1` stands 0%.
For `COc1cc(NC(=O)c2ccco2)c(OC)cc1NC(=O)CCC(=O)Nc1cc(C)cc(C)c1`, the inhibition was 8%.
The same measure for `Cn1c(C(=O)OC(C(=O)NC2CCCC2)c2cccnc2)cc2sccc21` (stereo not given): 0%; for `COc1cc2[nH]c(=O)n(CCC(=O)N3CCc4ccccc4C3)c(=O)c2cc1OC`: 0%; for `O=C(CSc1ncnc2c1oc1ccccc12)Nc1ccccc1F`: 2%.
Consider `Cc1nnc(SCc2cn3ccsc3n2)n(N)c1=O`, for which the inhibition was 0%.
The same measure for `OCCn1c(CSc2nnc(-c3ccco3)n2-c2ccccc2)nc2ccc(Cl)cc21`: 2%.
Under `COC(=O)CN(Cc1ccco1)S(=O)(=O)c1ccccc1` stands 1%; under `Cc1cc2ccccc2c(=O)n1CC(=O)Nc1ccc2c(c1)OCO2`, 0%.
Under `CC(C)(C)OC(=O)N1CCN(c2ccc(NC(=O)c3cc4ccccc4oc3=O)cc2)CC1` stands 6%.
Turning to `COc1ccc(NCc2nnc(SCC(=O)Nc3cc(C)cc(C)c3)o2)cc1`, the inhibition was 0%.
Under `C[C@H](CCC(=O)O)[C@H]1CC[C@H]2[C@@H]3C(=O)C[C@@H]4CC(=O)CC[C@]4(C)[C@H]3CC(=O)[C@]12C` stands 2%; under `CC(C)CCNc1cc(=O)n(C)c(=O)n1C`, 0%; under `Cc1ccc(-c2cc(C(F)(F)F)n3nc(C(=O)N4CCCC4)cc3n2)cc1`, 5%.
The same measure for `Cc1cc(=O)[nH]c(SCc2nc3ncccn3c2Br)n1`: 11%.
The same measure for `COc1ccc2c3c(c(=O)oc2c1OCC(N)=O)CCCC3`: 2%; for `CCc1nnc(NC(=O)CSc2nnc(-c3ccoc3C)n2CC(C)C)s1`: 0%.
For `Cc1ccc(Cn2c(CN3CCOCC3)nc3c2c(=O)n(C)c(=O)n3C)cc1`, the inhibition was 0%.
For `CCCOc1ccc(N2C(=O)C3ON(c4ccccc4)C(c4ccc(O)c(OC)c4)C3C2=O)cc1` (stereo not given), the inhibition is 1%.
The same measure for `CCn1c(SCC(N)=O)nc2c1c(=O)n(C)c(=O)n2C`: 0%; for `O=c1c2c3c(sc2nc2sc(C4CC4)nn12)CCCC3`: 0%.
The same measure for `Cc1cc2cc(CNC(=O)c3ccc4c(c3)OCO4)ccc2[nH]1`: 0%; for `C=C(C)c1cccc(C(C)(C)NC(=O)Nc2ncccn2)c1`: 0%; for `Cc1ccc2[nH]c(=O)c(CN(CCCO)S(=O)(=O)c3c(C)ccc4nsnc34)cc2c1`: 6%.
The same measure for `CCOC(=O)CSc1nc(C)c(C(=O)OCC)s1`: 0%; for `COc1ccc2c(c1)Sc1ccccc1N2CCN(C)C`: 3%.
As to `O=C(NC1CCc2ccccc21)C1CCN(S(=O)(=O)c2ccc(-n3cnnn3)cc2)CC1` (stereo not given), the inhibition is 10%.
Under `O=C(NCc1ccc2c(c1)OCO2)C1CCCN(S(=O)(=O)c2cccc3cccnc23)C1` (stereo not given) stands 0%; under `COc1ccc(NC(=O)CSc2nc(C)cc(C(F)(F)F)n2)cc1`, 0%.
Under `Cc1ccccc1OCc1nnc2n1CC(C)S2` (stereo not given) stands 0%; under `Cc1ccc2cc(CN(CCN3CCCC3)C(=O)Nc3ccc(F)cc3)c(=O)[nH]c2c1C`, 0%; under `Fc1ccc(-c2nnc(CN3CCN(c4ncc(C(F)(F)F)cc4Cl)CC3)o2)cc1`, 0%.
On to `CN1CC=C2C(C#N)=C(N)C(C#N)(C#N)C(c3cccc(Cl)c3Cl)C2C1` (stereo not given), for which the inhibition is 0%.
The same measure for `Cc1cc(S(=O)(=O)NC2CCCCC2)ccc1OCC(=O)NCc1ccccn1`: 0%; for `Cn1c(=O)c2c(-c3ccccc3)n(CCCN3CCOCC3)cc2n(C)c1=O`: 0%; for `Cc1ccc2c(c1C)NC(=O)C2(O)CC(=O)c1ccc2c(c1)OCO2` (stereo not given): 0%.
